Laboratory results taken from the supplement of paper PMC9897528.

tested on: Scedosporium aurantiacum CBS 136046; assay: growth inhibition relative to DMSO control (OD600); higher = more antifungal activity, active = 80 or more; extreme values may be limits of the assay; details: 5 µM; 72 h; 37 °C
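Further: conidia screened in RPMI 1640 medium under 5% CO2, growth read by spectrophotometer, medium with 0.5% DMSO serving as the untreated reference.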

Growth inhibition, inactive:
CC(C)(C)NC(=O)[C@@H]1CN(Cc2cnc3occc3c2)CCN1C[C@@H](O)C[C@@H](Cc1ccccc1)C(=O)N[C@H]1c2ccccc2C[C@H]1O 1.85%
CC(C)Nc1ncnc2c1cnn2-c1ccc(Cl)cc1 10.7%
O=C(O)CSc1cc(NS(=O)(=O)c2cccc3cccnc23)c2ccccc2c1O 20.8%
O=c1cc(Nc2ccc3ccccc3c2)[nH]c(=O)[nH]1 0.738%
COC(=O)Nc1nc2cc(Sc3ccccc3)ccc2[nH]1 0.273%
NC(=O)C(c1ccccc1)(c1ccccc1)[C@H]1CCCN(CCc2ccc3c(c2)CCO3)C1 13.5%
CCc1cc(CCCOc2c(C)cc(-c3noc(C(F)(F)F)n3)cc2C)on1 7.39%
O=C(O)c1cc(-c2ccc(Br)cc2)nc2ccc(Cl)cc12 15.5%
CN1c2ccc(Cl)cc2N(c2ccccc2)C(=O)c2cn(Cc3ccc(CN4CCOCC4)cc3)nc21 17.1%
O=C(Nc1[nH]c(=O)ncc1F)c1ccccc1 5.77%
CCCNc1ccc(S(=O)(=O)Nc2cc(C)on2)cc1 0.262%
CC(C)c1ccc(COc2cccc(-c3cc([S+](C)[O-])c(C#N)c(=O)[nH]3)c2)cc1 (stereo not drawn) 0%
O=C(O)COc1cccc2c1CC[C@](O)(COC(=O)N(c1ccccc1)c1ccccc1)C2 0.943%
C[C@H](c1cccc2ccccc12)N(C)Cc1ccccc1 14.5%
Nc1nc2c(ncn2COC(CO)CO)c(=O)[nH]1 11.1%
NC[C@H]1O[C@H](O[C@H]2[C@H](O)[C@@H](O[C@H]3O[C@H](CO)[C@@H](O)[C@H](N)[C@H]3O)[C@H](N)C[C@@H]2N)[C@H](N)C[C@@H]1O 15.5%
CN(C/C=C/C#CC(C)(C)C)Cc1cccc2ccccc12 23.6%
COc1ccc(NS(=O)(=O)c2ccc(Cl)s2)cn1 11.2%
CCC(CC)[C@H](NC(C)=O)[C@@H]1[C@H](O)[C@@H](C(=O)O)C[C@H]1NC(=N)N 14.3%
CCc1nc(N)nc(N)c1C#CCc1ccccc1 30.8%
Cc1oncc1C(=O)Nc1ccc(C(F)(F)F)cc1 15.6%
CCOC(=O)N[C@@H]1CC[C@@H]2[C@@H](C1)C[C@H]1C(=O)O[C@H](C)[C@H]1[C@H]2/C=C/c1ccc(-c2cccc(F)c2)cn1 44.3%
CCc1c(O)nc2ccc(F)cc2c1OCC1CCC1 23.8%
CC[C@H]1OC(=O)[C@H](C)[C@@H](O[C@H]2C[C@@](C)(OC)[C@@H](O)[C@H](C)O2)[C@H](C)[C@@H](O[C@@H]2O[C@H](C)C[C@H](N(C)C)[C@H]2O)[C@](C)(O)C[C@@H](C)C(=O)[C@H](C)[C@@H](O)[C@]1(C)O 0.273%
COc1cc2c(O)c3c(c(-c4ccc5c(c4)OCO5)c2cc1OC)C(=O)OC3 25%
CC[C@@]1(O)C(=O)OCc2c1cc1n(c2=O)Cc2cc3c(CN(C)C)c(O)ccc3nc2-1 21.5%
Cc1nc2ccc(Cl)cc2c(-c2ccccc2)c1CC(=O)O 14.2%
O=C(c1ccccc1)N1CCN(c2ccccc2NC(=O)C(Cl)(Cl)Cl)CC1 33.8%
CCNC(=O)Nc1cc(-c2ccccc2)c(-c2cncc(C(=O)O)c2)cn1 8.53%
CC(C)Cn1c(=O)n(C)c(=O)c2c(-c3cncn3C)n(Cc3cccc4ccccc34)nc21 29%
O[C@@](Cn1cnnn1)(c1ccc(F)cc1F)C(F)(F)c1ccc(-c2ccc(OCC(F)(F)F)cc2)cn1 47.1%
Cc1cc(O)c2c(c1)C(=O)c1c(I)c(O)c(I)c(O)c1C2=O 2.05%
Cc1nc(N(C)C(=O)Cc2ccc(-c3ccccn3)cc2)sc1S(N)(=O)=O 4.79%
CC1(C)[C@H](C(=O)O)N2C(=O)C[C@H]2S1(=O)=O 0%
NCCCc1ccccc1C(=O)Nc1ncc([N+](=O)O)s1 0%
OB1OCc2cc(Cl)ccc21 6.18%
O=S(=O)(Nc1cccc2cccnc12)c1ccccc1 13.6%
N#Cc1cc([N+](=O)[O-])ccc1Oc1ccccc1Cl 20.3%
